# Measurements from PubChem BioAssay (NCI).
# This is part of a sample that, as a whole, favours compounds with a hit. Of some 83,000 tested, about 20% had one in any assay.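 A percent growth of 40 corresponds to 60% growth inhibition; 0 means no net growth; -100 means all cells died. Active threshold: below 10.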 Values without a mark were called inactive. Calls of active or inactive are those of the source.
# Tested on: MDA-MB-468 breast
# Test: NCI-60 one-dose screen, 48 h (100 = growth as untreated, 0 = no growth, -100 = all killed)
# Settings: 10 µM unless noted
row,SMILES,growth
1,C=C(C)[C@@H]1CC[C@]2(C(=O)OC)CC[C@]3(C)[C@H](CC[C@@H]4[C@@]5(C)C/C(=C/c6cccc(I)c6)C(=O)C(C)(C)[C@@H]5CC[C@]43C)[C@@H]12,86.7%
2,Cc1ccc(-c2nc(SCC(=O)Nc3nc(-c4ccc(Cl)cc4)cs3)[nH]c(=O)c2C#N)cc1,117%
3,NC(=O)C1(Nc2ccc(Br)cc2)CCCC1,101%
4,C#CCn1cc(/C=N/Nc2nc(-c3ccc(Br)cc3)cs2)c2ccccc21,105%
5,CCN1C(=O)N(CC)C2C1NN=c1s/c(=C\c3ccc(C(F)(F)F)cc3)c(=O)n12 (stereo not given),9.87% (active)
6,CCN(CC)c1ccc(/C=N/NC(=O)Cc2ccc(Nc3ccnc(C(F)(F)F)c3)cc2)c(O)c1,26.1%
7,Cc1nc(C)c(-c2nn3c(-c4cccc(F)c4)nnc3s2)s1,89.5%
8,Brc1c[n+](Cc2ccc3ccccc3c2)cn1Cc1ccc2ccccc2c1,-29.1% (active)
9,Cc1ccncc1NC=O,107%
10,Cc1ccc2sc3c(NCCCNCCO)nc4ccccc4c3c(=O)c2c1,42.5%
11,Cc1cc(C)n(-c2nc(-c3cccs3)c(C#N)c(=O)[nH]2)n1,112%
12,CCCCCCCCCCCCCCCC[N+]1(C)CCN(SN2CC[N+](C)(CCCCCCCCCCCCCCCC)CC2)CC1,52.2%
13,C/C(=N\Nc1ccc(Cl)cn1)c1ccc2ccccc2n1,-20.3% (active)
14,CCN1CCN(CCNc2nccc(-c3c(-c4ccc(F)c(OC)c4)nc4sccn34)n2)S1(=O)=O,80.1%
15,O=C(NN1C(=O)CSC1c1ccc(Cl)cc1)c1cccnc1 (stereo not given),115%
16,COc1cc(OC)cc(N2C(=O)N(Cc3ccc(C(C)(C)C)cc3)c3ccccc3S2(=O)=O)c1,51.8%
17,Cc1nn(-c2ccc(Cl)cc2)c2nc3c(nc12)C(=O)c1ccccc1-3,49.2%
18,C=COCCCCCCCCCCCCCCCCCC,103%
19,CCOC(=O)C(C(=O)OCC)C1CCCCC1,105%
20,C#Cc1nc(C2=C(C)/C(=N/OCc3ccccc3)CC2)cs1,54.5%

row,SMILES,growth
1,COc1ccc(/C=C/C(=O)/C=C/c2cc3ccc(Cl)cc3[nH]c2=O)cc1,87.2%
2,O=C1C=Cc2ccccc2/C1=C/c1[nH]c(=O)[nH]c1O,41.5%
3,CCCCCc1ccc(S(=O)(=O)Nc2cccc(-c3csc(NC(=O)CCCCCN4CCN(C)CC4)n3)c2)cc1,79%
4,COc1ccc(CNC(=O)COc2ccc(/C=N/Nc3nc4ccccc4s3)cc2)cc1,28.3%
5,ClC1(Cl)C2CCCCCCC21 (stereo not given),118%
6,O=C(NCCO)c1cccnc1,93.7%
7,Clc1ccc(-c2nc(-c3ccco3)cn3ccnc23)cc1,-5.8% (active)
8,CC(C)(C)c1ccc(Cn2cc(CSc3nc4ccccc4s3)nn2)cc1,93.6%
9,Cc1ccc(-c2ccc(Nc3ccccc3)nn2)cc1S(N)(=O)=O,64%
10,CC(C)=CCc1cc(O)cc2c1OC(C=C(C)C)C1=C2C(=O)C2=C(C1=O)S(=O)(=O)CCN2 (stereo not given),-31.2% (active)
11,Nc1c(C(=O)Nc2cccc3cnccc23)sc2nc3c(cc12)C(=O)CCC3,47.9%
12,CCN(CC)c1ccc2cc(C(Nc3ccc(Cl)cc3)c3nnnn3C(C)(C)C)c(=O)oc2c1 (stereo not given),109%
13,COc1cc(-c2nc(SC(C)C)nc(Nc3ccccc3C)c2C#N)cc(OC)c1OC,111%
14,Cc1nc2scc(-c3ccccc3)n2c(=O)c1CCO,101%
15,NC(=N\N=C/Cc1ccccc1)/C(N)=N\N=C\Cc1ccccc1,112%
16,CC(C)(C)[Si](C)(C)OC1[C@@H](O[Si](C)(C)C(C)(C)C)[C@@H](CNC(=O)NC(=O)NC(=O)CCl)O[C@H]1n1cnc2c(NC(=O)Nc3ccccc3)ncnc21 (stereo not given in full),106%
17,O=C(/C=C/C12c3ccccc3C(c3ccccc31)C1C(=O)NC(=O)C12)c1ccc(Cl)cc1 (stereo not given),-19.5% (active)
18,CC/C(=C(/c1ccc(OCCN(C)C)cc1)c1ccc(OC(=O)CCC(=O)c2c(C)[nH]c(/C=C3\N=C(c4ccc[nH]4)C=C3OC)c2C)cc1)c1ccccc1,53.4%
19,CCN(CC)c1ccc(/C=N/NC(=O)c2ccccc2Nc2ccnc(C(F)(F)F)c2)c(O)c1,24.7%
20,CCCCN(C=S)CCCC,101%
